Test results: the OligoGym collection

What follows are sequences tested against SLC25A25 (assay: pooled miR-30 sensor sort-seq; sequence = guide strand). Settings: shRNA.
Note: reference of the scale not given here.

Row | Sequence | sensor-assay potency score (higher = more potent)
1 | TATCTTGACTCCCAAGTCCCGC | -1.03
2 | TTCTTTTTGTCCAAACTCTTAA | -1.04
3 | TTAAATGACAACTTCTAACGTC | 0.538
4 | TTGAGCGTCTCGTAGACTGCAA | 0.033
5 | AAATTCTTCAAAGTCTAGCTGC | 0.318
6 | TGCATGAGCACCTTGAGCCTGT | -0.00686
7 | TAAATGACAACTTCTAACGTCC | 0.0926
8 | TTCCAGTCGATGGTCATCGTGC | -0.398
9 | TCCACTGTGAACTCATCCGGGA | -0.99
10 | TTCTCGTAGACCACGTAGCTGA | -0.478

The sequences below were run against SLC25A30 in the same assay as above. Settings: shRNA.

Row | Sequence | sensor-assay potency score (higher = more potent)
11 | TTGCTTTGCGCTTGCATCCGAA | -1.2
12 | TATCATTCCTCCTTGAATGGTG | -0.0231
13 | TAAGTGCCTATCTTGATGGTGC | 0.212
14 | TATCGGTAGAGTTTCATCTTCT | 0.16
15 | TAGAGTTTCATCTTCTGGGCGT | 0.316
16 | TTCAATGAATAGTCGCTTCAAG | -0.455
17 | TGTCTGTAACAAGCAATCCAGG | -1.42
18 | TTATAGAGAGCAAAAAACCCTT | -0.63
19 | TAAATGTTCATGAAGTTGCCTA | -0.274
20 | TTATCGGTAGAGTTTCATCTTC | -0.374
21 | TGTAGCCAGAACATCTGCCATC | -1.32

Each sequence was assayed against SLC25A38 in the same assay as above. Settings: shRNA.

Row | Sequence | sensor-assay potency score (higher = more potent)
22 | AAGAGTACAGCCAACATCCCAA | -0.0219
23 | TTGATGACTCCTCTTTTGGAGA | -1.04
24 | TATGAATTGATGACTCCTCTTT | 0.416
25 | TATGAGTTTTGATAACATCCGC | -0.0581
26 | TGAGTTTTGATAACATCCGCAG | -0.615
27 | TAACATAAGCGTTTCCACCGTG | 0.26
28 | ATAGGTGACATACAGACCCCTG | -0.876
29 | ATGAGTTTTGATAACATCCGCA | 0.0272
30 | TAGGACTTCATCTTACTGCAGA | -0.516
31 | TTGAAAATAAGTGTCACTGCTT | 0.827
32 | TTTGATAACATCCGCAGGTTGA | -0.428
33 | TATATTTTTGGTCTGGTTGTAA | 0.16

Each sequence was assayed against SLC25A3 in the same assay as above. Settings: shRNA.

Row | Sequence | sensor-assay potency score (higher = more potent)
34 | TTCACAACTGTACTCTTCCACG | -0.783
35 | TTGTACAGTGCTTCAACAGTAC | 0.043
36 | TTGCACAAAAGACTCCAGCTAT | 0.0495
37 | TATGGTATCTGTCTCATCCAGA | 0.075
38 | TAAGTGTAACTGAGAATCCGTT | -0.605
39 | TTTTCTTTATTCAACACAGATA | -1.15
40 | TAAATCTGAAACTCTTGCCTTA | 0.121
